Screening data (PubChem BioAssay)
Only some compounds are listed: those with a hit (about 6.7% of all), similar ones and a draw of the others.
T cruzi growth-1: T. cruzi intracellular proliferation inhibitors, primary screen, cell-based, beta-gal Tulahuen parasites, NIH3T3 host, luminescence | hit rate 5.9% among 77,000 | inhibition, % at 8.34 µM | T. cruzi beta-gal in NIH3T3, GalScreen luminescence, 90 h;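 active means mean inhibition above about 93%, with at least 55% of replicates each passing it, limit read from the data, passing the limit was not always enough; inconclusive means only one of those two conditions holds; inactive means neither condition holds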
Pf Dd2 inh: P. falciparum Dd2 growth inhibitors, primary screen, SYBR Green fluorescence, single dose replicates. 72 h; active compounds read low. activity change, % at 10 µM. hit rate 2.3% among 94,000; in the data active means activity change below about -80%; inconclusive means no clear call, values can overlap the other calls
C diff HTS: C. difficile growth inhibitors, primary screen, HTS | AID 1259249, 2017 | Clostridium difficile clinical isolate growth, OD600, 24 h; active compounds read low | growth activity, negative = inhibition, % at 16 µg/mL (by protocol) | hit rate 0.25% among 86,000;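 active means mean growth activity at or below -80% and every replicate also at or below -80%; inconclusive means mean at or below -80% but some replicate above -80%; inactive means mean growth activity above -80%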;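 further: 0% = DMSO wells and -100% = levofloxacin 16 µg/mL wells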
T cruzi growth-2: T. cruzi intracellular proliferation inhibitors, confirmation, cell-based, NIH3T3 host, beta-gal parasite, luminescence, cherry-pick. shares compounds with T cruzi growth-1. T. cruzi beta-gal in NIH3T3, GalScreen luminescence, 90 h. inhibition, % at 8.35 µM. hit rate 72% among 5,600;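 active means mean replicate inhibition above about 95% and at least 55% of replicates individually reaching it, limit read from the data; inconclusive means only one of the two criteria is met; inactive means neither criterion is met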
T cruzi growth-3: inhibitors of intracellular T. cruzi replication, confirmation, NIH3T3 host cells, beta-gal parasites, cherry-pick, set 2; shares compounds with T cruzi growth-1; T. cruzi beta-gal in NIH3T3, GalScreen luminescence, 90 h; inhibition, % at 2.09 µM; hit rate 21% among 5,600; AID 651740, 2012;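 active means mean inhibition above about 95%, with at least 55% of replicates also reaching it, limit read from the data; inconclusive means meets just one of the two conditions; inactive means meets neither condition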;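 further: plate controls were neutral control median for no effect and positive control median for full effect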
NIH3T3 tox: cytotoxicity in mouse NIH/3T3 fibroblasts, confirmation, cytotoxicity control for T. cruzi proliferation inhibitor project, cell-based, cherry-pick, single point; shares compounds with T cruzi growth-1; AID 651742, 2012; hit rate 14% among 5,600; NIH/3T3 viability, CellTiter-Glo ATP luminescence, 90 h; cytotoxicity (signal decrease), % at 8.35 µM;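 active means mean signal decrease across replicates above about 35% based on untreated-well scatter, with enough replicates individually passing, limit read from the data; inconclusive means no rule stated though some were filed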;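 further: 0% = median of neutral control wells and 100% = median of positive control wells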
NIH3T3 tox 2: NIH/3T3 fibroblast cytotoxicity, confirmation, cytotoxicity control, cell-based, cherry-pick, single point, set 2; shares compounds with T cruzi growth-1; hit rate 56% among 5,600; inhibition, % at 24.9 µM; NIH/3T3 viability, CellTiter-Glo ATP luminescence, 90 h;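 active means mean loss of cell viability signal at or above a set limit, and enough replicates individually reaching it; inconclusive means meets only the mean limit or only the replicate share; inactive means meets neither condition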;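 further: 0% = median of neutral control wells and 100% = median of positive control wells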
An asterisk follows results filed as active; ? = inconclusive; · = no result given.

SMILES	T cruzi growth-1	Pf Dd2 inh	C diff HTS	T cruzi growth-2	T cruzi growth-3	NIH3T3 tox	NIH3T3 tox 2
COc1cccc(S(=O)(=O)N2CC3(CN[C@H](CO)c4[nH]c5cc(OC)ccc5c43)C2)c1	·	-59	2	·	·	·	·
C[C@H]1CN([C@@H](C)CO)C(=O)c2cccc(NC(=O)Nc3ccc(C(F)(F)F)cc3)c2O[C@@H]1CN(C)Cc1ccc(Oc2ccccc2)cc1	127*	-33	5	96*	67	23	105*
COc1cccc(C(=O)Nc2ccc3c(c2)C(=O)N(C)C[C@H](OC)[C@H](C)CN(C(C)=O)[C@H](C)CO3)c1	4	-4	-6	·	·	·	·
COCCNC(=O)C[C@@H]1CC[C@H]2[C@@H](COC[C@@H](O)CN2Cc2ccc(Cl)c(Cl)c2)O1	·	-6	2	·	·	·	·
C[C@H](CO)N1C[C@H](C)[C@H](CN(C)Cc2ccc3c(c2)OCO3)Oc2ccc(NC(=O)NC3CCCCC3)cc2CC1=O	·	14	1	·	·	·	·
CCN1[C@@H]2c3ccc(-c4cccc(C(=O)N(C)C)c4)c(=O)n3C[C@@H]2[C@@H](CO)[C@@H]1C(=O)N(C)C	-2	·	-3	·	·	·	·
CN1C(=O)c2cc(NC(=O)Nc3ccc(Cl)cc3)ccc2OC[C@H]2O[C@@H](CC(=O)NCCN3CCCCC3)CC[C@H]21	-12	0	22	·	·	·	·
COc1ccc2c3c(n(C)c2c1)[C@H](CO)N(C(=O)C1CCC1)CC31CN(C(=O)Nc2cccc(F)c2)C1	·	-51	17	·	·	·	·
CCS(=O)(=O)Nc1ccc2c(c1)C(=O)N(C)[C@@H]1CC[C@H](CC(=O)NC3CCCCC3)O[C@H]1CO2	-21	0	-1	·	·	·	·
C[C@H](CO)N1C[C@H](C)[C@H](CN(C)C(=O)Nc2ccc(C(F)(F)F)cc2)OCCCC[C@H](C)Oc2ccc(NC(=O)c3ccncc3)cc2C1=O	107*	-68	3	109*	99*	23	37*
CN(C)C(=O)C[C@@H]1C[C@H]2c3cc(NS(=O)(=O)c4ccc(F)cc4)ccc3O[C@H]2[C@@H](CO)O1	?	24	2	-15	1	-5	-10
CN(C)C(=O)c1ccc(-c2ccc([C@@H]3[C@H](CO)N4CCCCN(Cc5cccnc5)C[C@@H]34)cc2)cc1	83	-21	-1	·	·	·	·
CCC(=O)N1CC[C@@H]2[C@H]1c1cc(-c3cccc(OC)c3)ccc1N(C)[C@@H]2CO	105*	2	-8	104*	108*	27	15
O=C(NC[C@@H]1N[C@@H](CO)[C@@H]1c1ccc(C2=CCCC2)cc1)c1ccccc1	113*	-27	51	108*	82	39*	107*
C[C@@H]1CCCCO[C@H](CN(C)Cc2ccc(Cl)c(Cl)c2)[C@@H](C)CN([C@H](C)CO)C(=O)c2cc(NS(=O)(=O)c3cccs3)ccc2O1	116*	-21	7	105*	2	9	57*
C[C@@H]1CN([C@@H](C)CO)C(=O)Cc2cc(NC(=O)Nc3cccc4ccccc34)ccc2O[C@H]1CN(C)S(=O)(=O)c1cccs1	14	-27	-3	·	·	·	·
Cc1noc(C)c1NC(=O)Nc1ccc2c(c1)C(=O)N([C@H](C)CO)C[C@H](C)[C@@H](CN(C)S(=O)(=O)c1ccc(Cl)cc1)OCCCC[C@H](C)O2	76	-74	-11	·	·	·	·
C[C@H](CO)N1C[C@H](C)[C@@H](CN(C)Cc2ccc3c(c2)OCO3)Oc2ccc(NC(=O)CCCN(C)C)cc2CC1=O	-39	-12	0	·	·	·	·
COc1ccc(S(=O)(=O)Nc2ccc3c(c2)C(=O)N([C@@H](C)CO)C[C@H](C)[C@@H](CN(C)C(=O)Nc2ccc4c(c2)OCO4)O3)cc1	29	1	7	·	·	·	·
CCCC#Cc1ccc([C@H]2[C@H]3CN(CC4CCOCC4)CCCCN3[C@H]2CO)cc1	65	-8	-1	·	·	·	·
C[C@@H]1CN([C@H](C)CO)S(=O)(=O)c2ccc(C3=CCCC3)cc2O[C@H]1CN(C)CC1CCCC1	105*	-57	18	92	91	59*	105*
O=C(C[C@H]1CC[C@@H]2[C@H](COC[C@H](O)CN2Cc2cc(F)ccc2F)O1)N[C@@H]1CCN(Cc2ccccc2)C1	130*	-77	1	67	8	-18	-5
CCC(=O)N1CC2(C1)[C@@H](c1ccccc1)[C@@H](CO)N2C(=O)c1cccnc1	·	32	-3	·	·	·	·
C[C@H]1CN([C@@H](C)CO)S(=O)(=O)c2ccc(-c3ccccc3)cc2O[C@H]1CN(C)CC1CC1	112*	-66	·	81	43	28	79*
CCC(=O)N1CC[C@H]2[C@@H]1c1cc(-c3ccccc3F)ccc1N(C)[C@H]2CO	77	6	-5	·	·	·	·
SMILES	T cruzi growth-1	Pf Dd2 inh	C diff HTS	T cruzi growth-2	T cruzi growth-3	NIH3T3 tox	NIH3T3 tox 2
CC(=O)N[C@@H]1CC[C@@H](CCNC(=O)C2CC2)O[C@@H]1CO	39	10	·	·	·	·	·
C[C@@H]1CN([C@@H](C)CO)C(=O)c2cc(NC(=O)NC3CCCCC3)ccc2O[C@@H]1CN(C)Cc1ccc(-c2ccccc2)cc1	96*	6	9	100*	101*	54*	65*
Cc1ccc(-c2ccc([C@H]3[C@@H](CO)N4CCCCN(C(=O)Nc5ccccc5)C[C@@H]34)cc2)cc1	118*	29	-2	106*	86	10	78*
COc1ccc(CN(C)C[C@H]2OCCCC[C@@H](C)Oc3ccc(NS(=O)(=O)c4ccc(Cl)cc4)cc3C(=O)N([C@H](C)CO)C[C@@H]2C)cc1	44	-31	2	·	·	·	·
COc1cccc(NC(=O)N(C)C[C@H]2Oc3ncc(C#Cc4ccc(F)cc4)cc3C(=O)N([C@H](C)CO)C[C@H]2C)c1	41	-2	15	·	·	·	·
CO[C@H]1CN(C)C(=O)c2cc(NC(=O)c3cc(C)on3)ccc2OC[C@H](C)NC[C@H]1C	-34	-4	·	·	·	·	·
O=C(Nc1cccc(F)c1)N1CCCCN2[C@H](C1)[C@H](c1ccc(C#Cc3cccnc3)cc1)[C@@H]2CO	93	1	3	·	·	·	·
COc1ccc(C#Cc2ccc([C@H]3[C@H]4CN(C(=O)Nc5cccc(F)c5)CCCCN4[C@H]3CO)cc2)cc1	113*	-29	17	104*	85	1	15
CNC[C@@H]1OCCCC[C@H](C)Oc2ccc(NC(=O)Nc3ccc(F)cc3)cc2C(=O)N([C@H](C)CO)C[C@H]1C	-9	·	-6	·	·	·	·
